Measured values reported in the supplement of paper PMC11001985.

compound: C#CCNC(=O)CCSSCCC(=O)NCCc1ccc(C=O)c(C=O)c1; test: lysine labeling ratio R10:1 (500 µM / 50 µM probe), SILAC-ABPP in living cells; higher = lower intrinsic lysine reactivity toward the probe, active = 2 or less; conditions: HeLa; probe concentrations 500 vs 50 µM
Summary of the method: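 An alkyne-tagged lysine probe with a disulfide linker labelled living HeLa cells in PBS at room temperature at either 50 µM or 500 µM, using SILAC light and heavy cells in forward and reverse label swaps. Lysates were mixed, clicked to biotin-azide, trypsin-digested, enriched on neutravidin, DTT-released, alkylated and measured by LC-MS/MS on a TIMS-TOF Pro. Each lysine's R is the filtered median high-probe/low-probe MS1 peptide ratio, combined as the median over forward and reverse replicates, with 20 as the upper limit.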

Sequence of UniProt Q13813 (Q13813 whole entry): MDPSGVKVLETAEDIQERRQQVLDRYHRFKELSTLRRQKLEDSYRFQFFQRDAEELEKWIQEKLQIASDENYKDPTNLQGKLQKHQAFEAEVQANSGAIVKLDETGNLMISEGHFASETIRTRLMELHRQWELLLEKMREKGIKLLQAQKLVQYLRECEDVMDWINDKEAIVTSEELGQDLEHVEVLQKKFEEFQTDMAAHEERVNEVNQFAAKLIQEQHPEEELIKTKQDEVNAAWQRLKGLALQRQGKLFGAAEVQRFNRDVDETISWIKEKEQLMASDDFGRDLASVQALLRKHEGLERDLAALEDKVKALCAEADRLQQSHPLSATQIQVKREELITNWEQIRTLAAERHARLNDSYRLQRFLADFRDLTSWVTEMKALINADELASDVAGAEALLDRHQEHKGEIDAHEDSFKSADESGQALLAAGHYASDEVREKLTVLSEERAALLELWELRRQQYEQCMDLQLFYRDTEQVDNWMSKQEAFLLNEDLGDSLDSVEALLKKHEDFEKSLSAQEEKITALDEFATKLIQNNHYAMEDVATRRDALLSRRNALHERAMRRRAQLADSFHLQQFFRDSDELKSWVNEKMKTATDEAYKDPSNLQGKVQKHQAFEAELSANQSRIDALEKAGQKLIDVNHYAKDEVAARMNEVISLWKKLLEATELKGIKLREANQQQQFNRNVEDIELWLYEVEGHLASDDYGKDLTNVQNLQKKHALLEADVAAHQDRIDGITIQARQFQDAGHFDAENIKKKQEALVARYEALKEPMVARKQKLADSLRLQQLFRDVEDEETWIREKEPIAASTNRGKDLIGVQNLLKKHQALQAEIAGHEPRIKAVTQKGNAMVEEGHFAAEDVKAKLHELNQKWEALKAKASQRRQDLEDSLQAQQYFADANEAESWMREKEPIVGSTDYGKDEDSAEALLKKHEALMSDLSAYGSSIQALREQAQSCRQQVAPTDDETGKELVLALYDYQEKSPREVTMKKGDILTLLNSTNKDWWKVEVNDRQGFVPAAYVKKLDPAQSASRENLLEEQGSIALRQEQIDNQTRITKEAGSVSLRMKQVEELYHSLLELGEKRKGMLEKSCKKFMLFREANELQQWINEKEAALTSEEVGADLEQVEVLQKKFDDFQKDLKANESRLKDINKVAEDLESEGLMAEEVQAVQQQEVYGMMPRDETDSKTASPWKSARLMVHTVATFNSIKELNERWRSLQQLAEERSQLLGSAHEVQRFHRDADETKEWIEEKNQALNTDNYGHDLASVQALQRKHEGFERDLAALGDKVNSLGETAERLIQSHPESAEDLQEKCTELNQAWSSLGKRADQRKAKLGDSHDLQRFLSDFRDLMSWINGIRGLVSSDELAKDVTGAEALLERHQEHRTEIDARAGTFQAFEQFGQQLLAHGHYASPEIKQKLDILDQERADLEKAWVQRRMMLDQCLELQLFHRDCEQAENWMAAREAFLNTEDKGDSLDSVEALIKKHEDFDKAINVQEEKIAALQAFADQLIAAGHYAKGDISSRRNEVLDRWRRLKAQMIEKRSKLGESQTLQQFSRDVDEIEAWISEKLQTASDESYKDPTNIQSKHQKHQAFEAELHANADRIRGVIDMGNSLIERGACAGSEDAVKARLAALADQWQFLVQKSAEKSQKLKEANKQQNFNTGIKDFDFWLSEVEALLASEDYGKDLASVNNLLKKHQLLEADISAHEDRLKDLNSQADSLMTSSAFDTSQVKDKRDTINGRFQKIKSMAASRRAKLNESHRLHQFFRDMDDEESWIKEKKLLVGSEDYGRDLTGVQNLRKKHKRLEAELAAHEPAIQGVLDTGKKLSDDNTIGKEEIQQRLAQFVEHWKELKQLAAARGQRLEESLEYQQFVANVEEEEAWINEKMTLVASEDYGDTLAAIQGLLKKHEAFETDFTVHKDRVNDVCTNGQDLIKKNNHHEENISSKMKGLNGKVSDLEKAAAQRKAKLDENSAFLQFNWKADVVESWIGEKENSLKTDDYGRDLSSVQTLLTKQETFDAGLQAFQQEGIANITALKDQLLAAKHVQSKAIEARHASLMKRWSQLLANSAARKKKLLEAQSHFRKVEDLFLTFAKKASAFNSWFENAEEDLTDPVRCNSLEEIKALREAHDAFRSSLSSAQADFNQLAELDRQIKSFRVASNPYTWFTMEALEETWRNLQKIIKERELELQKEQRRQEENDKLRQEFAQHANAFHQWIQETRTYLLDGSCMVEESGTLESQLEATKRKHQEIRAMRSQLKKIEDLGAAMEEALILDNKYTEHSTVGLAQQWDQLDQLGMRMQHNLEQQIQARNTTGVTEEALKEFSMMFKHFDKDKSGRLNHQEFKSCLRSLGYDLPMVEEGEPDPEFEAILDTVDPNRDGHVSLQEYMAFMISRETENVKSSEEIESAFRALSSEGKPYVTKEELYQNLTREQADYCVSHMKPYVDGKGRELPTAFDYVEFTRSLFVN
Sequence of UniProt O14964 (O14964 whole entry): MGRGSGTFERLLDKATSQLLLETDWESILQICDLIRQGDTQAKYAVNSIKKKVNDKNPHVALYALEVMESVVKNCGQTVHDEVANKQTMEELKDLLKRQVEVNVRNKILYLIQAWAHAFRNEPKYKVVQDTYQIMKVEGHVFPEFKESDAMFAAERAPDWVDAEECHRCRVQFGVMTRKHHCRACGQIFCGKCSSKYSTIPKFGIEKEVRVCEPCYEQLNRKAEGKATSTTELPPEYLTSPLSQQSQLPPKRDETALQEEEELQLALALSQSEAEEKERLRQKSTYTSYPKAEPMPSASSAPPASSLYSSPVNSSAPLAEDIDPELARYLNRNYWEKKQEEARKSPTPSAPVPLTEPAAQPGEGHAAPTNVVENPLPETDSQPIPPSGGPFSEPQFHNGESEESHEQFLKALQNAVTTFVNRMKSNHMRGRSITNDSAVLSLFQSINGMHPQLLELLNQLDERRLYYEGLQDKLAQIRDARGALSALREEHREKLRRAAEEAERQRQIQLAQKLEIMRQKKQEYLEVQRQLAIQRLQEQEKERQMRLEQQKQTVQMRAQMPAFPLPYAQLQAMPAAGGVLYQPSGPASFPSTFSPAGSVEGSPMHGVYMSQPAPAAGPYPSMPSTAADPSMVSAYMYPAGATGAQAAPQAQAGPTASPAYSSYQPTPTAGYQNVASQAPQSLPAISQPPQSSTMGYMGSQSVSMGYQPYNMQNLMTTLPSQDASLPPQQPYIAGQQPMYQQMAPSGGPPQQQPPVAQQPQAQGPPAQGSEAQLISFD
Sequence of UniProt P50990 (P50990 whole entry): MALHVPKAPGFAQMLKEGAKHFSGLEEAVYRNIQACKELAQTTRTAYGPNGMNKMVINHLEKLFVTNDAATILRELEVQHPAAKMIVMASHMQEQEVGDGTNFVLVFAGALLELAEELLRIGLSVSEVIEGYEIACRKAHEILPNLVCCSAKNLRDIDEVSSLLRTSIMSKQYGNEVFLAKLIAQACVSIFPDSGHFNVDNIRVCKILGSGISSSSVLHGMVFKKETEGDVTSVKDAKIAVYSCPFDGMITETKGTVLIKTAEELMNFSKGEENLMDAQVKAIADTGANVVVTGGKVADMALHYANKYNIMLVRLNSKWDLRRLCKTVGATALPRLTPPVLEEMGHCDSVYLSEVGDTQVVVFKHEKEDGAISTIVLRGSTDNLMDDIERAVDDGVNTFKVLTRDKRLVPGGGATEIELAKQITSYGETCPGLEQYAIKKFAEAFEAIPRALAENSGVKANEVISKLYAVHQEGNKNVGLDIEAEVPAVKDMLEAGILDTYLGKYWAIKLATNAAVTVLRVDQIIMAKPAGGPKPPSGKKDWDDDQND
Sequence of UniProt P78371 (P78371 whole entry): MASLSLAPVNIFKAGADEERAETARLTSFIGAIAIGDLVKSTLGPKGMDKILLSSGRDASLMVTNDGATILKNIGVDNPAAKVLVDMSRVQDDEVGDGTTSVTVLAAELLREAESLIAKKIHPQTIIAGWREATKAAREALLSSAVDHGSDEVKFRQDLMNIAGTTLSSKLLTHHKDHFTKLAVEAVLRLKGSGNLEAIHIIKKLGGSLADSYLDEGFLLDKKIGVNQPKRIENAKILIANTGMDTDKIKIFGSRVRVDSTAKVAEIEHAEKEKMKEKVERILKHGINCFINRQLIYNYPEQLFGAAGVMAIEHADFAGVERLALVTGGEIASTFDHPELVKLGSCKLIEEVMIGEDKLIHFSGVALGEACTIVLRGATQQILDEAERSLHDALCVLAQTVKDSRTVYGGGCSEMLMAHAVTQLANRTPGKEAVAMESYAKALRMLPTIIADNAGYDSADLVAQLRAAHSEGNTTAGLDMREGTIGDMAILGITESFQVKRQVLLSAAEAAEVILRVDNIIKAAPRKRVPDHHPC
Sequence of UniProt P48509 (P48509 whole entry): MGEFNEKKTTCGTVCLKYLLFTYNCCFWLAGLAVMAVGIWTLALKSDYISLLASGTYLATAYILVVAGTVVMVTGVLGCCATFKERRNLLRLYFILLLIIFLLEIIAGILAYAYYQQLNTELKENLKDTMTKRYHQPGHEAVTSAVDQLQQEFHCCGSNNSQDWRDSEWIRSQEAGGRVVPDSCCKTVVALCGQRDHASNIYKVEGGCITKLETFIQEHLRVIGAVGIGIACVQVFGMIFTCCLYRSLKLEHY
Sequence of UniProt P34897 (P34897 whole entry): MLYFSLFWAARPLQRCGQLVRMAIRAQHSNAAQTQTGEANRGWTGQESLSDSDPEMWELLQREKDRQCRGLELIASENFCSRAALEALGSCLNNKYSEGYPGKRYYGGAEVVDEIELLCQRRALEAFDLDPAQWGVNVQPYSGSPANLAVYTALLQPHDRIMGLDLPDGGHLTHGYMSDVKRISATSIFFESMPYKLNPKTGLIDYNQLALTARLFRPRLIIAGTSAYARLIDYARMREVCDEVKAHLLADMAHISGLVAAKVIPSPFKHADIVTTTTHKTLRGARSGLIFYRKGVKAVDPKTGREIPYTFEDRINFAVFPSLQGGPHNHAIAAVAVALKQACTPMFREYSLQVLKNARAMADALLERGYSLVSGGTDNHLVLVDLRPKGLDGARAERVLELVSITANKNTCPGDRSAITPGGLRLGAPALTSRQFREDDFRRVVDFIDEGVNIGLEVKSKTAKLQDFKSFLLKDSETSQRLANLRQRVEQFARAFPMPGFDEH

Lysine labeling ratio R10:1, active:
UniProt P05187 (lysine site: K262) 0.97, UniProt Q15149 (lysine site: K1175) 1.67, SPTAN1 (lysine site: K1419) (UniProt Q13813) 0.907, CCT2 (lysine site: K284) (UniProt P78371) 1.69, CTTN (lysine site: K272) (UniProt Q14247) 1.57, UniProt P26639 (lysine site: K549) 0.996, LNPEP (lysine site: K626) (UniProt Q9UIQ6) 0.72, UniProt P60842 (lysine site: K238) 1.54, MSN (lysine site: K458) (UniProt P26038) 1.55, UniProt P17612 (lysine site: K48) 1.56, G6PD (lysine site: K432) (UniProt P11413) 1.85, CDCP1 (lysine site: K454) (UniProt Q9H5V8) 1.89, PDIA6 (lysine site: K245) (UniProt Q15084) 1.95, HGS (lysine site: K551) (UniProt O14964) 0.818, FLNB (lysine site: K2470) (UniProt O75369) 1.78

Lysine labeling ratio R10:1, inactive:
UniProt P62913 (lysine site: K178) 3.2, ITGB5 (lysine site: K170) (UniProt P18084) 3.44, CCT8 (lysine site: K440) (UniProt P50990) 2.29, UniProt P41250 (lysine site: K646) 2.94, FRAS1 (lysine site: K549) (UniProt Q86XX4) 4.59, RPL28 (lysine site: K84) (UniProt P46779) 2.27, UniProt Q9UHN6 (lysine site: K1220) 2.87, NLRX1 (lysine site: K301) (UniProt Q86UT6) 2.38, SLC4A7 (lysine site: K890) (UniProt Q9Y6M7) 4.29, CD151 (lysine site: K127) (UniProt P48509) 2.31, SPTAN1 (lysine site: K229) (UniProt Q13813) 3.87, CD109 (lysine site: K127) (UniProt Q6YHK3) 12, CFL1 (lysine site: K164) (UniProt P23528) 4.91, THBS1 (lysine site: K430) (UniProt P07996) 3.67, ACSL4 (lysine site: K702) (UniProt O60488) 2.14, UniProt P62899 (lysine site: K70) 12.9, UniProt P63000 (lysine site: K153) 2.29, GSN (lysine site: K245) (UniProt P06396) 4.08, UniProt P06576 (lysine site: K522) 3.5, ENG (lysine site: K291) (UniProt P17813) 5.59, IGF1R (lysine site: K598) (UniProt P08069) 5.67, SHMT2 (lysine site: K409) (UniProt P34897) 2.98, DNAJC9 (lysine site: K198) (UniProt Q8WXX5) 2.94, NECTIN3 (lysine site: K255) (UniProt Q9NQS3) 4.2, DYNC1H1 (lysine site: K4171) (UniProt Q14204) 2.12
